Measurements: PubChem BioAssay AID652105 (National Center for Advancing Translational Sciences (NCATS), 2013)
Among all 330,000 compounds or so, about 4,100 (1.2%) were called active. Roughly 2% stayed inconclusive and do not appear here. For the sample, actives were picked, then their nearest neighbours and some compounds at random. Values without a mark were called inactive. Rule for the calls: active = max response of -50% or lower; inconclusive = between -30% and -50%; inactive = -30% or higher.

target: Phosphatidylinositol 5-phosphate 4-kinase type-2 alpha (Homo sapiens) (UniProt P48426); assay: qHTS for Inhibitors of phosphatidylinositol 5-phosphate 4-kinase (PI5P4K); details: PI5P4Kalpha enzyme, ADP-Glo luminescence, 60 min; active compounds read low; note: value at the top dose of about 77 µM
Sequence (P48426 whole entry, looked up): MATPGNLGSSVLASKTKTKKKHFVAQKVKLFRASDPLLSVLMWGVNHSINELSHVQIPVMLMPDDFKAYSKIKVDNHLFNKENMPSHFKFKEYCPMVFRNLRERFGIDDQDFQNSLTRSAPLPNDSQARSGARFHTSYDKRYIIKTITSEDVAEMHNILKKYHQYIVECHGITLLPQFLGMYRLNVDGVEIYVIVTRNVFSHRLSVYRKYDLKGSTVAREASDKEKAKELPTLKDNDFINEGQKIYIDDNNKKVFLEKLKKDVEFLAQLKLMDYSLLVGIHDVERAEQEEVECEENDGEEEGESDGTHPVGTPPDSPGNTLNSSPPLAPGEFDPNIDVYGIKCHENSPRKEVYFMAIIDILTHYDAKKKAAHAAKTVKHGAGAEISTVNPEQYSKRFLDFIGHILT
Summary of the method: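 Reactions run in 0.038 M HEPES pH 7.4, 0.28 mM EGTA, 0.1% CHAPS and 5% DMSO, with PI5P4Kalpha, substrate, compound and 5 microM ATP final, one hour at room temperature. Readout is ADP-Glo luminescence.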
% is set by controls: 0 for no effect and ±100 for the full control effect.

| Structure (SMILES) | max response |
| --- | --- |
| CCC(C)Cn1c(O)cc2nn(-c3nc4ccccc4s3)c(=O)c-2c1C (stereo not drawn) | -79.1% (active) |
| O=C(CCCN1C(=O)/C(=C/c2ccccc2)SC1=S)Nc1ccc(O)cc1 | 0.839% |
| COc1ccc(C(C)(NC(C)=O)c2nc(-c3ccc(S(C)(=O)=O)cc3)cs2)cc1 (stereo not drawn) | -2.22% |
| COc1cc(/C=C2/C(=O)NN(c3ccc(F)cc3)C2=O)cc([N+](=O)[O-])c1O | -57.5% (active) |
| CCc1nc2ccc(C(=O)NCCNC(C)=O)cn2c1N(CC)Cc1cccc(Br)c1 | 2.11% |
| Cc1ccc(S(=O)(=O)N2CCC(=O)N([C@H](COCc3ccccc3)C(C)C)CC2)cc1 | -1.43% |
| O=[N+]([O-])c1cc(S(=O)(=O)Nc2cccc(Cl)c2)ccc1N=Nc1c(O)[nH]c2ccccc12 | -75.5% (active) |
| Cc1ccc(/C=N/NC(=O)c2cc3ccccc3cc2O)o1 | -60.2% (active) |
| O=C(CSc1nc2ccccc2c(=O)[nH]1)Nc1nc(-c2ccc(Br)cc2)cs1 | 2.06% |
| Cc1cccc(N2CCN(c3ccc(NC(=O)/C=C\C(=O)O)cc3)CC2)c1 | -9.89% |
| Cc1ccc(/C=C/C(=O)Nc2ccc([N+](=O)[O-])c(NC(=O)/C=C/c3ccc(C)o3)c2)o1 | -71.8% (active) |
| O=C(NCc1cccnc1)c1cc(C2CCCCN2C(=O)CCc2ccccc2)on1 (stereo not drawn) | -8.66% |
| CCCCCCCCN1C(=O)[C@H](CC(=O)NCC23CC4CC(CC(C4)C2)C3)C[C@@]2(C(=O)OC)CCCCC=C12 | 8.08% |
| O=C(/C=C/c1ccc2c(c1)OCCO2)c1ccc(O)cc1 | -20.1% |
| O=C(NNC(=O)c1cc2c(s1)CCCC2)c1ccccc1 | 0.43% |
| COc1ccc(-c2ccc(C(=O)NC(C)C)c3occc23)c(C)c1 | 4% |
| Cc1nn(CC(=O)Nc2ccc(F)cc2)c(=O)c2ccccc12 | -3.79% |
| Cc1ccc(/C=N/NC(=S)NC2CCCCC2)o1 | -0.109% |
| O=C(N/N=C/c1ccco1)c1csc2c1CCCC2 | -21.6% |
| Nc1ncnc2c1ncn2[C@@H]1O[C@H](C(=O)N2CCCN(Cc3ccccc3F)CC2)[C@@H](O)[C@H]1O | 1.03% |
| COc1ccc(CN2C[C@H]3CON(C)[C@H]3C[C@H]2c2ccc(-c3cccc(F)c3)cc2)cc1 | 18.3% |
| CCCCCCn1c(=O)n2n(c1=O)C[C@]1(OC(=O)NCc3ccc(OC)c(OC)c3)CN(S(=O)(=O)c3ccc(C)cc3)C[C@]1(O)C2 | 3.29% |

| Structure (SMILES) | max response |
| --- | --- |
| Cc1cc2nc(-c3ccc(Cl)cc3)c(Cc3cccc(F)c3)n2c(C)c1Br | -6.22% |
| C[C@H]1CN([C@@H](C)CO)C(=O)c2cc(C3=CCCCC3)cnc2O[C@@H]1CN(C)C(=O)Cc1ccccc1 | -2.83% |
| O=C(NCc1cccs1)c1ccc(Br)o1 | 4.81% |
| O=C(N/N=C/c1cc(Cl)cc([N+](=O)[O-])c1O)C(O)(c1ccccc1)c1ccccc1 | 3.34% |
| CC1(C(=O)NS(=O)(=O)c2cccs2)CCN1C(=O)Cc1ccc(-c2ccccc2)cc1 (stereo not drawn) | -0.507% |
| CCOC(=O)[C@]12CCCC=C1N(CCC1=CCCCC1)C(=O)[C@H](CC(=O)NCCCOC)C2 | -1.91% |
| COc1ccc(/C=C(/CC(=O)Nc2ccc(C)cc2)c2nc3ccccc3s2)cc1 | -7.45% |
| COCc1cccc(-c2csc(C(O)c3ccc(F)cc3)n2)c1 (stereo not drawn) | 0.323% |
| CC(C)c1cc(Cn2c3ccccc3c(=O)n2C(C)Cn2cc(C3CC3)nn2)on1 (stereo not drawn) | -4.48% |
| O=S1(=O)C[C@@H](N2CCN(CCO)CC2)[C@H](COCc2ccccc2)N1 | -1.64% |
| COc1cccc2sc(N(CCCN(C)C)C(=O)C(c3ccccc3)c3ccccc3)nc12 | 12.8% |
| CCCNC(=O)c1cc(C2CCCCN2C(=O)OC)on1 (stereo not drawn) | -2.43% |
| NC(Cc1ccccc1)c1csc(Nc2cc(Oc3ccccc3)ncn2)n1 (stereo not drawn) | 1.15% |
| COc1cccc(NC(=O)NCCN2CCCCC2)c1 | 3.3% |
| COc1ccc(N(C(=O)c2cccnc2)S(=O)(=O)c2ccc3c(c2)n(C)c(=O)n3C)cc1 | -3.4% |
| COc1cccc2sc(NNC(=O)c3nc4ccccc4s3)nc12 | -61.5% (active) |
| O=C(c1cc(-c2ccco2)nc2ccccc12)N(Cc1nnc(-c2ccc(Cl)cc2)o1)C1CC1 | -72.6% (active) |
| COc1cc(Cn2c3ccc(NC(=O)CC(C)c4ccccc4)cc3c(=O)n2C)ccc1F (stereo not drawn) | 2.27% |
| COc1cncc(-c2cnc3sc(NCCc4ccccn4)nn23)c1 | -5.87% |
| CC1=NN(c2ccc(Cl)c(C(=O)O)c2)C(=O)/C1=C/c1ccc(-c2ccccc2[N+](=O)[O-])o1 | -9.29% |
| COc1ccc(OCCCC(=O)Nc2nnc(C3CCCO3)s2)cc1 (stereo not drawn) | -53% (active) |
